# In the library only some 12% were active in any assay of this set; here they are far more common.
# JMJD2A Tudor inh – blocks the human JMJD2A Tudor domain; AlphaScreen JMJD2A-Tudor / H3K4me3 peptide binding; hit rate 4.4% among 390,000; AID 504339; Potency, µM (top dose mostly 114 µM), for inactives: at the top dose activity change, negative = inhibition, most hits filed as inhibitors; O75164; note: % is set by controls: 0 for no effect and ±100 for the full control effect; nearly all actives have a fitted effect of over 50% in size
# Sfp inh – inhibitors of Bacillus subtilis Sfp phosphopantetheinyl transferase | Q9F4F7 | Biochemical Sfp PPTase activity, qHTS | Potency, µM, for inactives: largest response in the series, negative = inhibition, usual class: inhibitors | hit rate 3.5% among 310,000 | AID 1490;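 note: the enzyme is Sfp with the accession as filed and its product quenches rhodamine fluorescence; 0% = enzyme reaction without inhibitor and -100% = no enzyme wells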
#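 Fluorescence-quenching assay: 15 nM Sfp-PPTase preincubated 15 min at room temperature with compound, then 5 uM rhodamine-CoA and 12.5 uM BHQ-2-labelled YbbR peptide added. Fluorescence (ex 525/em 598 nm) read at start and after 30 min; difference gives rate.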
# HP1b chromo inh – blocks HP1-beta chromodomain binding to methylated histone tails | P83916 | AlphaScreen HP1-beta / biotin-H3K9me3 peptide binding | Potency, µM (series often up to 114 µM), inactives show at the top dose activity change, negative = inhibition, actives largely listed as inhibitors | hit rate 0.56% among 390,000; note: nearly all actives have a fitted effect of over 70% in size
#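 AlphaScreen: HP1-beta (50 nM) preformed 30 min with biotin-H3(1-18)K9me3 peptide (50 nM) in PBS pH 7.4, 0.01% Tween-20. Compound added for 30 min at RT, then streptavidin donor/nickel chelate acceptor beads (10 ug/mL) for 30 min.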
# BAZ2B block – BAZ2B (human) inhibition. hit rate 4.4% among 360,000. AlphaScreen BAZ2B-H3K14Ac peptide displacement. Q9UIF8. Potency, µM (highest dose often 114 µM), without a hit: at the top dose activity change, negative = inhibition, hits mostly inhibitors; note: % is set by controls: 0 for no effect and ±100 for the full control effect; nearly all actives have a fitted effect of over 60% in size
# Target sequence (Q9UIF8 whole entry, looked up): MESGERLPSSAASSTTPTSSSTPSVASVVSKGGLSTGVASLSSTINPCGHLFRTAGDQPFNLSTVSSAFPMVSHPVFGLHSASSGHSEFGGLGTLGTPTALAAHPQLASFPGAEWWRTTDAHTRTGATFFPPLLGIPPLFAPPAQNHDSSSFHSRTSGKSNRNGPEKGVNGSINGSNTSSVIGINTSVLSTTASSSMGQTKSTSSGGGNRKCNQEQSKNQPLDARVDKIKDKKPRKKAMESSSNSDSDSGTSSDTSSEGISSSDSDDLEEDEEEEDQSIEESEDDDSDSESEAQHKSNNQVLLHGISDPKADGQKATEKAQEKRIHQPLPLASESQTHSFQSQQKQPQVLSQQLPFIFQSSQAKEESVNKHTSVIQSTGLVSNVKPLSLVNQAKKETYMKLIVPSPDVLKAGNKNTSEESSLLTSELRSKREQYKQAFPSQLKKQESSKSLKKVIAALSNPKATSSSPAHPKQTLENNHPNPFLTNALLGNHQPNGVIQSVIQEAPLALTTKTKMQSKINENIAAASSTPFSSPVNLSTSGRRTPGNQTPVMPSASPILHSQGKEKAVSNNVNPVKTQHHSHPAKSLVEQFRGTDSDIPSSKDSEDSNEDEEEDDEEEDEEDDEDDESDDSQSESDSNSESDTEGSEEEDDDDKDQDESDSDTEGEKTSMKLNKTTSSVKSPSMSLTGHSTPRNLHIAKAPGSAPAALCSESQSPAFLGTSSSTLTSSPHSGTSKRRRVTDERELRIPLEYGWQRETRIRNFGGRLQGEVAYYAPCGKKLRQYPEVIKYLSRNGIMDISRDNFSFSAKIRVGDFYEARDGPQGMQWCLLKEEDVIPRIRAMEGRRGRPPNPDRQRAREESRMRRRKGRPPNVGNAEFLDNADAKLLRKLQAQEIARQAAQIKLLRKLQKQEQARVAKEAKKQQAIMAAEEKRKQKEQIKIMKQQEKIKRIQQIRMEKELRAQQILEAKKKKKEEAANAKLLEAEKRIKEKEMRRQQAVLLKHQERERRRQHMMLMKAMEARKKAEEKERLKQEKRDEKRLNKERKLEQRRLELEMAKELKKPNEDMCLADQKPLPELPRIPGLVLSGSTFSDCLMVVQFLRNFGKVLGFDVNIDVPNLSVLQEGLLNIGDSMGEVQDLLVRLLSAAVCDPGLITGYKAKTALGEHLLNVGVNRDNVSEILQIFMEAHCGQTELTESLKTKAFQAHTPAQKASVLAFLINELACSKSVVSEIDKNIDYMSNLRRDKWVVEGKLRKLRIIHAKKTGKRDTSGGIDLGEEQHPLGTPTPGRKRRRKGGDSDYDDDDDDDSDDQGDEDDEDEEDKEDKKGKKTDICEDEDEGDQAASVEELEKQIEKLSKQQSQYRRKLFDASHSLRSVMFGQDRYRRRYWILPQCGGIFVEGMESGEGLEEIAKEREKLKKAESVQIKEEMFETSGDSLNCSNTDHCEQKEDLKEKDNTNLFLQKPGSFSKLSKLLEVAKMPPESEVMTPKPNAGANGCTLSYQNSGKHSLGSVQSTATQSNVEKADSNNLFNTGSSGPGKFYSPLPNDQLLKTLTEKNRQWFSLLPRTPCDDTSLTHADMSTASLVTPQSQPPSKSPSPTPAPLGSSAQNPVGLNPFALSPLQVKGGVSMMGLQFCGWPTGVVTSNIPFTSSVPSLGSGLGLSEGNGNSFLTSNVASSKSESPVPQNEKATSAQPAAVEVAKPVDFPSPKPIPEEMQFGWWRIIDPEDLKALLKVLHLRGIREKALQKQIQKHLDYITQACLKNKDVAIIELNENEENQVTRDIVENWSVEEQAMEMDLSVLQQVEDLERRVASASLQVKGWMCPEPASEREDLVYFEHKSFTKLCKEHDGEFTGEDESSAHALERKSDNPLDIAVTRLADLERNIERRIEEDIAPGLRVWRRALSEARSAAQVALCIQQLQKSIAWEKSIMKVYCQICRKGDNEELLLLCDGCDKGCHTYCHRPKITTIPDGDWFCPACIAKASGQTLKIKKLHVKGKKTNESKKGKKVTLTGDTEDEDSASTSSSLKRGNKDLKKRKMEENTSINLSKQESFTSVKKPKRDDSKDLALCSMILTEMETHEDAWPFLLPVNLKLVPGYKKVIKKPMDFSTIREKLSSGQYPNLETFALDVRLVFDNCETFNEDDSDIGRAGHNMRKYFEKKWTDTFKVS
#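 AlphaScreen displacement of biotin-H3(5-23)K14Ac peptide (50 nM final) from BAZ2B (50 nM final) in PBS pH 7.4, 0.01% Tween-20; complex preformed 30 min RT, then compounds (top 110 uM) 30 min RT, beads 20 min dark.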
# G9a inh – blocks human histone lysine methyltransferase G9a | G9a H3K9 monomethylation, AlphaScreen, 2 h | AID 504332 | Potency, µM (series often up to 102 µM), inactives show at the top dose activity, negative = inhibition, hits mostly inhibitors | hit rate 8.8% among 350,000 | Q96KQ7; note: % is set by controls: 0 for no effect and ±100 for the full control effect; nearly all actives have a fitted effect of over 75% in size
#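 Step 1: enzyme (final 20 nM) with compound, 15 min RT. Step 2: substrate peptide 500 nM and SAM 20 uM, 2 h RT. Step 3: anti-H3K9me1 antibody and AlphaScreen beads, 10 min, then plate read.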
# The depositor's hits bear a star; ? = inconclusive; / = no result given; [ ] = dose if it differs, or a comment. Calls come from the whole dose curve; as a rule, active = well fitted curve in the direction sought with a large enough effect; inconclusive = small, poorly fitted or top-dose-only effect, or another doubt; inactive = no such curve, though single readings can be large; an effect the other way counts as inactive or inconclusive. Potency is the fitted concentration of half-maximal effect.
SMILES,JMJD2A Tudor inh,Sfp inh,HP1b chromo inh,BAZ2B block,G9a inh
Cc1ccc2nsnc2c1S(=O)(=O)Nc1cccc2nsnc12,-22.9%,-9.1%,14.6%,-37.9%,44.7µM*
O=C(O)Cc1ccc(NC(=O)C2CC=CCC2C(=O)O)cc1 (stereo not given),/,-8.9%,/,56.2µM*,?
N#CC1=C(N)N(c2ccccc2)C(c2ccco2)C1(C#N)C#N (stereo not given),?,9.1%,-22.5%,?,15.8%[12.7 µM]
CCC(=O)N1c2ccccc2CC1C(=O)NCCc1ccc(C)cc1 (stereo not given),-10.3%,/,15.6%,-0.1%,12.9%[59 µM]
CCOC(=O)c1sc(NC(=O)c2cc(-c3ccc(C)cc3)nc3ccccc23)c(C#N)c1C,79.4µM*,20µM*,?,0.4%,5.62µM*
CCCCC(=O)N/N=C/c1ccc(-c2ccc([N+](=O)[O-])cc2)o1,-12.0%,-11.0%,3.1%,-9.7%,-8.6%
O=C(/C=C/c1ccccc1Cl)Nc1ccc2c(c1)C(=O)NC2=O,?,-12.7%,?,70.8µM*,25.1µM*
O=C(/C=C/c1ccc(O)c(O)c1)O[C@@H]1C[C@@](O)(C(=O)O)C[C@H](O)[C@@H]1O,/,50.1µM*,/,/,/
O=C(Nc1ccc2oc(=O)ccc2c1)c1cc([N+](=O)[O-])ccc1N1CCOCC1,-2.1%,2.3%,28.6%,-5.9%,-11.9%
Cc1cccc2sc(N(CCCN(C)C)C(=O)COc3ccc(Cl)cc3)nc12,-25.9%,?,9.9%,/,50.1µM*
CCOC(=O)C1=NS(=O)(=O)NC(C)=C1,56.2µM*,/,13.3%,/,/
Cc1ccccc1CNC(=O)CC1C(=O)NCCN1CC1CCCCC1 (stereo not given),-15.1%,4.4%,32.4%,-10.2%,?
CCC12C(=O)C(CC)(C(c3ccccc3)=C1c1ccccc1)[C@@H]1C(=O)N(c3ccccc3)C(=O)C12 (stereo not given in full),-25.3%,13.9%,14.5%,-3.4%,8.9%[59 µM]
C=C(c1ccccc1Cl)[n+]1ccccc1,-2.8%,15.6%,61.9%,-20.4%,-1.0%
Cc1ccc([N+](=O)[O-])cc1NC(=S)NC(=O)C(C)(C)C,-24.1%,10.1%,-10.3%,?,-50.1%
CC1CCCC(N2CCN(C(=O)c3ccc([N+](=O)[O-])cc3)CC2)C1 (stereo not given),22.4µM*,-14.4%,?,56.2µM*,22.4µM*
Cc1c(C(=O)O)sc2nc3n(c(=O)c12)CCC3,50.1µM*,-4.4%,29.0%,?,39.8µM*
CC(C)(C)NC(=S)N/N=C\c1ccc(-c2ccc([N+](=O)[O-])cc2)o1,?,31.6µM*,-12.7%,?,-11.4%[59 µM]
COc1ccccc1NC(=O)CC(NC1CCCCC1)C(=O)O (stereo not given),-3.4%,-0.9%,11.5%,-23.0%,50.1µM*
CCOc1ccc(C2NC(=O)NC(C)=C2C(=O)OCc2ccccc2)cc1 (stereo not given),-5.5%,10.1%,12.9%,3.9%,-11.7%[0.501 µM]
CCOC(=O)c1c(S(=O)(=O)N2CCCC(C(=O)N(C)Cc3ccccc3)C2)c(C)n(C)c1C (stereo not given),-23.7%,/,22.0%,-13.0%,0.0%[59 µM]
COCCNC(=O)COC(=O)c1ccc(S(=O)(=O)N2CCOCC2)cc1,-8.4%,9.4%,33.7%,11.8%,-34.5%
CCOC(=O)C(C)c1c(C)[nH]c(=S)[nH]c1=O (stereo not given),-14.9%,-3.6%,30.4%,3.7%,22.6%[12.7 µM]
CCOc1ccc(NC(=O)CSc2nnc(-c3ccco3)n2N)cc1,-4.1%,13.8%,32.7%,-4.4%,40.8%
O=C(COc1ccccc1)NCCn1ccc2ccccc21,-9.8%,8.6%,12.2%,-4.1%,-4.1%[59 µM]
SMILES,JMJD2A Tudor inh,Sfp inh,HP1b chromo inh,BAZ2B block,G9a inh
COc1cc(CN2CCN(C(=O)CC(C)C)CC2)c([N+](=O)[O-])cc1OC,22.4µM*,?,?,44.7µM*,17.8µM*
O=C(Nc1nc(-c2cc3ccccc3oc2=O)cs1)c1ccco1,-29.7%,-20.0%,27.3%,?,35.5µM*
Cn1c(O)c(/C=C2\C=Nc3ccccc32)sc1=Nc1ccc(C(=O)O)cc1,-33.7%,-1.7%,20.6%,50.1µM*,35.5µM*
COc1ccc(-c2nc3c4ccccc4ccn3c2CN2CCCCC2)cc1,?,12.8%,-2.6%,?,39.8µM*
O=[N+]([O-])c1ccc(Cl)c(-c2ccc(/C=N/c3c(-c4ccco4)nc4ccccn34)o2)c1,?,-18.7%,?,?,?
NC(=O)CC[C@@H]1NC(=O)[C@H](CO)NC(=O)c2cc([N+](=O)[O-])cc(I)c2NCCC[C@@H](C(N)=O)NC(=O)[C@H](Cc2ccc(O)cc2)NC1=O,-35.9%,5.0%,13.5%,?,50.1µM*
CCN(CC)CCOC(=O)/C=C/c1ccccc1OC,-10.8%,6.2%,40.3%,0.1%,-2.7%[59 µM]
Cc1ccc(OCc2cn3cccnc3n2)cc1,-8.3%,12.2%,34.5%,89.1µM*,-1.9%[59 µM]
CCCc1nnc(NC(=O)Cn2c(=O)oc3cc(Br)ccc32)s1,-6.5%,?,5.9%,-8.7%,28.2µM*
CN(C)c1ccc(N=Cc2nc(-c3ccccc3)oc2OC(=O)c2cccc(Cl)c2)cc1,-25.3%,?,-0.7%,-10.8%,8.91µM*
Nc1c(C=C2C=CC(=O)C=C2)c(=O)nc2sc(CC(=O)N3CCOCC3)nn12,-9.0%,4.7%,15.6%,?,/
COc1ccc(C(=O)N(Cc2cc(OC)c(OC)c(OC)c2)CC2CCCO2)cc1 (stereo not given),-7.5%,/,13.5%,-5.9%,-1.5%[59 µM]
Cc1ccc(S(=O)(=O)N2CCC(C(=O)OC(C)C(=O)NC(N)=O)CC2)cc1C (stereo not given),-1.7%,18.8%,14.8%,-18.1%,6.8%
Fc1ccc(NC(=S)Nc2ccc3nccnc3c2)cc1,-16.3%,?,34.7%,-16.5%,39.8µM*
O=C(COC(=O)CCN1C(=O)C2CC=CCC2C1=O)NCCc1ccc(F)cc1 (stereo not given),-18.1%,/,29.4%,1.9%,-49.5%[12.7 µM]
CS(=O)(=O)N(CC(=O)N1CCOCC1)c1cccc(F)c1,-9.0%,12.4%,29.8%,37.5%,/
COCCN(C(=O)CCC(=O)Nc1ccccn1)C(C(=O)NC(C)C)c1ccc(C)cc1 (stereo not given),-2.8%,26.2%,17.0%,5.2%,17.6%[59 µM]
OC(CNCc1ccccc1)COCc1ccc(Cl)cc1 (stereo not given),-16.9%[57.1 µM],-18.9%,35.3%,50.1µM*,10µM*
Cc1ccc2nc(N(CCN(C)C)C(=O)c3cc(Cl)sc3Cl)sc2c1,-19.7%,1.0%,10.6%,-37.0%,?
NCCCC[C@@H](C(=O)N1CCNCC1)n1cc(CN)nn1,-8.4%,/,32.1%,-2.5%,15.9%[2.33 µM]
COc1ccccc1C1C(C#N)=C(N)Oc2c1oc(CO)cc2=O (stereo not given),-2.7%,-6.4%,48.7%,-13.1%,-4.0%[59 µM]
CN1C(=CC=C2C=C(I)C(=O)C(I)=C2)C(C)(C)c2ccccc21,?,89.1µM*,?,?,/
Cc1cccc(C(=O)NNC(=O)C(=O)NC(C)(C)C)c1,?,-4.3%,46.7%,?,28.2µM*
COCCn1c(SCc2cc(=O)n3ccsc3n2)nnc1-c1ccncc1,39.8µM*,-1.4%,5.8%,-16.4%,1.9%[59 µM]
